This passage reports growth inhibition results from PubChem BioAssay (NCI).

“And” between values parts separate entries of the source, which are not always exact repeats. Equal entries are not always repeated. This is part of a sample that, as a whole, favours compounds with a hit. Of some 79,000 tested, about 15% had one in any assay. Unmarked numbers belong to inactive results. The source made the active and inactive calls. Cut-off read from the data, not from the text of the source: active = growth inhibition above about 70%; inactive = the rest.

A short description of assay [1]: NCI Yeast Anticancer Drug Screen. Data for the rad50 strain (AID 155).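 Note: 0% = growth of vehicle-only cultures of the same strain.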 The conditions noted are these: S. cerevisiae rad50 strain growth inhibition, active compounds read high. The method, boiled down:
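Inhibition values express reduced yeast growth in compound-treated cultures relative to vehicle-treated controls.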

Assay [2] is described as follows: NCI Yeast Anticancer Drug Screen. Data for the sgs1 mgt1 strain (AID 161).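 Note: 0% = growth of cultures given vehicle only.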 The conditions noted are these: S. cerevisiae sgs1 mgt1 strain, active compounds read high. Summed up:
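Growth of a repair-deficient yeast mutant was monitored after compound treatment and expressed as inhibition relative to vehicle-treated cultures.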

Assay [3] can be described thus: NCI Yeast Anticancer Drug Screen. Data for the cln2 rad14 strain (AID 165).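 Note: 0% = growth equal to vehicle treated cultures.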 Particulars: S. cerevisiae cln2 rad14 strain, active compounds read high. The method, boiled down:
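Growth inhibition, relative to vehicle-treated controls, is the read-out. The test organism is a yeast strain with defined genetic alterations, cln2 rad14.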

A short description of assay [4]: NCI Yeast Anticancer Drug Screen. Data for the bub3 strain (AID 167). Particulars: S. cerevisiae bub3 mutant strain, active compounds read high. The method, boiled down:
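Steps: expose the mutant yeast strain to compound; grow alongside vehicle-treated cultures; measure growth; express inhibition against the vehicle cultures.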

A short description of assay [5]: NCI Yeast Anticancer Drug Screen. Data for the mlh1 rad18 strain (AID 175). Particulars: S. cerevisiae mlh1 rad18 strain growth inhibition, active compounds read high. The method, boiled down: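 Cells of a genetically altered yeast strain, deficient in DNA damage repair, were treated with compound. Their growth was then compared with that of vehicle-treated cultures to give inhibition.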

Assay [6] is described as follows: NCI Yeast Anticancer Drug Screen. Data for the mec2-1 strain (AID 157). Particulars: S. cerevisiae mec2-1 strain, active compounds read high. The method, boiled down: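 Growth inhibition is read against vehicle-treated controls after compound exposure of the mec2-1 yeast strain, which is defective in DNA damage repair or cell cycle control.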
[7] abbreviates: at 5.0 µM (retest, dose inferred, filed as 0.5).
[8] abbreviates: at 50.0 µM (retest, dose inferred, filed as 5.0).

On to `O=C(C1=NNC(c2ccccc2)C1C(=O)c1ccccc1)c1ccccc1` (stereo unspecified), for which the growth inhibition is -1% in assay [1] (setting [7]); 82% (active) in assay [1] (setting [8]); 74.8% (active) in assay [1] (at 50.0 µM); 2% in assay [2] (setting [7]); 84% (active) in assay [2] (setting [8]); 79% (active) in assay [2] (at 50.0 µM). The growth inhibition in assay [3] (setting [7]) was 2%; in assay [3] (setting [8]) it was 67%; in assay [3] (at 50.0 µM), 67%; in assay [4] (setting [7]) it was -10%; in assay [4] (setting [8]), 86% (active); in assay [4] (at 50.0 µM) it was 75% (active). For the same compound, the growth inhibition was 4% in assay [5] (setting [7]), 86% (active) in assay [5] (setting [8]) and 81.2% (active) in assay [5] (at 50.0 µM).
As for `N=C(N)Cc1ccc(NC(=O)c2ccc(C(=O)Nc3ccc(CC(=N)N)cc3)cc2)cc1`, the growth inhibition in assay [1] (setting [7]) was 3%; in assay [1] (setting [8]), -8%; in assay [1] (at 50.0 µM), 21.4%; in assay [2] (setting [7]) it was -11%; in assay [2] (setting [8]), -21%; in assay [2] (at 50.0 µM) it was 78.4% (active). In addition, the growth inhibition in assay [3] (setting [7]) is -7%; in assay [3] (setting [8]), -16%; in assay [3] (at 50.0 µM) it was 14.7%; in assay [4] (setting [7]), -3%; in assay [4] (setting [8]) it was -11%; in assay [4] (at 50.0 µM), 56.3%. Further, the growth inhibition is 2% in assay [5] (setting [7]), -49% in assay [5] (setting [8]) and 27.9% in assay [5] (at 50.0 µM).
As to `Nc1cccc2c1[nH]c(=O)c1ccccc12`, the growth inhibition was 7% in assay [1] (setting [7]); 70% (active) in assay [1] (setting [8]); 78.8% (active) in assay [1] (at 50.0 µM); 5% in assay [6] (setting [7]); 31% in assay [6] (setting [8]); 64% in assay [6] (at 50.0 µM). The growth inhibition is 2% in assay [2] (setting [7]); 33% in assay [2] (setting [8]); 51.9% in assay [2] (at 50.0 µM); -3% in assay [4] (setting [7]); 98% (active) in assay [4] (setting [8]); 75.8% (active) in assay [4] (at 50.0 µM). In addition, the growth inhibition in assay [5] (setting [7]) is 9%; in assay [5] (setting [8]) it was 97% (active); in assay [5] (at 50.0 µM), 91.2% (active).
With `CCOC(=O)c1c(C)[nH]c(C(=O)C(N)C(=O)OCC)c1C` (stereo unspecified), the growth inhibition is 6% in assay [6] (setting [7]); -6% in assay [6] (setting [8]); 99.5% (active) in assay [6] (at 50.0 µM); 7% in assay [2] (setting [7]); -1% in assay [2] (setting [8]); 98.8% (active) in assay [2] (at 50.0 µM). In addition, the growth inhibition is 3% in assay [3] (setting [7]); -1% in assay [3] (setting [8]); 99.5% (active) in assay [3] (at 50.0 µM); -3% in assay [4] (setting [7]); -5% in assay [4] (setting [8]); 99.4% (active) in assay [4] (at 50.0 µM). Further, the growth inhibition in assay [5] (setting [7]) is 4%; in assay [5] (setting [8]), -6%; in assay [5] (at 50.0 µM), 99% (active).
For the compound `CC1C2CCC3C4CC=C5CC(N(C)C)CCC5(C)C4CCC32CN1C` (stereo unspecified), the growth inhibition was -9.65% and 13.9% and -0.1% in assay [1] (at 50.0 µM); -3.8% and 1% and -6.15% in assay [6] (at 50.0 µM); -8% and 7.6% and -3.15% in assay [2] (at 50.0 µM); 7.25% and 0.15% and 30.5% in assay [3] (at 50.0 µM); -6.35% and 18.9% and 33.6% in assay [4] (at 50.0 µM); 9.35% and 23.6% and -7.35% in assay [5] (at 50.0 µM).
As for `c1ccc2c(O[Si](Oc3cccc4ccccc34)(Oc3cccc4ccccc34)Oc3cccc4ccccc34)cccc2c1`, the growth inhibition in assay [1] (setting [7]) was 7%; in assay [1] (setting [8]), 87% (active); in assay [1] (at 50.0 µM), 96% (active); in assay [2] (setting [7]), 3%; in assay [2] (setting [8]) it was 89% (active); in assay [2] (at 50.0 µM) it was 97.8% (active). Also, the growth inhibition in assay [3] (setting [7]) was -5%; in assay [3] (setting [8]), 71% (active); in assay [3] (at 50.0 µM), 89.6% (active); in assay [4] (setting [7]) it was 3%; in assay [4] (setting [8]), 93% (active); in assay [4] (at 50.0 µM) it was 96.8% (active). The values for the growth inhibition in assay [5] (setting [7]), in assay [5] (setting [8]) and in assay [5] (at 50.0 µM) were 2%, 86% (active) and 95.8% (active), respectively.
`CCO/N=C1\CCCCC1SS(=O)(=O)O` (stereo unspecified): the growth inhibition in assay [6] (setting [7]) was 7%; in assay [6] (setting [8]), 17%; in assay [6] (at 50.0 µM), -14.1%; in assay [2] (setting [7]) it was -6%; in assay [2] (setting [8]), 20%; in assay [2] (at 50.0 µM), 31.8%. Moreover, the growth inhibition in assay [3] (setting [7]) is 0%; in assay [3] (setting [8]), 7%; in assay [3] (at 50.0 µM), 15.2%; in assay [4] (setting [7]), 5%; in assay [4] (setting [8]), 22%; in assay [4] (at 50.0 µM) it was 8.2%. The values for the growth inhibition in assay [5] (setting [7]), in assay [5] (setting [8]) and in assay [5] (at 50.0 µM) were -1%, 4% and 31.9%, respectively.
Regarding `CC(C)n1nnc2c3ccccc3c3ccccc3c21`, the growth inhibition in assay [6] (setting [7]) was 5%; in assay [6] (setting [8]), -1%; in assay [6] (at 50.0 µM), 4.1%; in assay [2] (setting [7]), -2%; in assay [2] (setting [8]) it was 6%; in assay [2] (at 50.0 µM), 11.8%. Moreover, the growth inhibition in assay [3] (setting [7]) is 15%; in assay [3] (setting [8]) it was 19%; in assay [3] (at 50.0 µM) it was -1.25%; in assay [4] (setting [7]) it was 14%; in assay [4] (setting [8]) it was 12%; in assay [4] (at 50.0 µM) it was 5.9%. The figures for the growth inhibition in assay [5] (setting [7]), in assay [5] (setting [8]) and in assay [5] (at 50.0 µM) were -10%, 15% and 0%, respectively.
